# Test results: PMC5540273 (PLoS ONE, 2017)
# Key:
# Settings in all cases: concentration: 1 μM, replicates: in singlicate; n = 1
# ADCK4 = tested on: ADCK4
# AKT1 = tested on: AKT1
# AKT2 = tested on: AKT2
# AKT3 = tested on: AKT3
# ALK = tested on: ALK
# AMPK-alpha1 = tested on: T1, AMPK-alpha1
# T1 construct: gene PRKAA1
# AMPK-alpha2 = tested on: T2, AMPK-alpha2
# T2 construct: gene PRKAA2
# ANKK1 = tested on: ANKK1
# ARK5 = tested on: T3, ARK5
# T3 construct: gene NUAK1
# ASK1 = tested on: T4, ASK1
# T4 construct: gene MAP3K5
# ASK2 = tested on: T5, ASK2
# T5 construct: gene MAP3K6
# AURKA = tested on: AURKA
# AURKB = tested on: AURKB
# AURKC = tested on: AURKC
# AXL = tested on: AXL
# BIKE = tested on: T6, BIKE
# T6 construct: gene BMP2K
# BLK = tested on: BLK
# BMPR1A = tested on: BMPR1A
# BMPR1B = tested on: BMPR1B
# BMPR2 = tested on: BMPR2
# 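Further: KINOMEscan kinase panel screen.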
SMILES,%Inh (ADCK4) [%],%Inh (AKT1) [%],%Inh (AKT2) [%],%Inh (AKT3) [%],%Inh (ALK) [%],%Inh (AMPK-alpha1) [%],%Inh (AMPK-alpha2) [%],%Inh (ANKK1) [%],%Inh (ARK5) [%],%Inh (ASK1) [%],%Inh (ASK2) [%],%Inh (AURKA) [%],%Inh (AURKB) [%],%Inh (AURKC) [%],%Inh (AXL) [%],%Inh (BIKE) [%],%Inh (BLK) [%],%Inh (BMPR1A) [%],%Inh (BMPR1B) [%],%Inh (BMPR2) [%]
O=C(O)C(F)(F)F.O=c1[nH]ccc2nc(N[C@@H]3CCNC3)nc(Nc3cc(Cl)cc(Cl)c3)c12 [GSK2188764],14,0,0,0,90.5,87,90,97.1,99.5,0,4,97.3,75,69,92.1,97.6,0,0,0,70
COc1ccc(C)c(Nc2ccnc(Nc3ccc(-c4cnc[nH]4)cc3)n2)c1.Cl [GW784041],53,14,0,8,0,30,0,0,99.3,0,0,20,8,56,0,37,59,70,99.9,0
CN(C)CCOc1ccc(-c2cc(-c3ccc(Cl)c(O)c3)c(-c3ccncc3)[nH]2)cc1.Cl.Cl [SB-684387],21,0,0,55,18,0,11,8,1,15,0,21,0,0,0,0,64,90.6,29,10
O=C1NC(=O)C(c2ccccc2Cl)=C1Nc1cccc(Cl)c1 [SB-342409],0,0,100,0,41,0,11,0,14,8,0,0,22,0,0,15,2,0,0,0
CN(c1ccc(NC(=O)N2CCN(CCCN3CCOCC3)CC2)cc1)c1ccnc(Nc2ccc(CS(C)(=O)=O)cc2)n1.Cl [GW830899],5,0,0,0,0,0,12,0,0,0,0,84,76,75,2,86,0,6,7,0
COc1cccc(C2=C(Nc3cccc(O)c3)C(=O)NC2=O)c1 [SB-390771],32,0,7,0,4,16,3,0,12,7,0,16,24,0,1,0,0,0,0,36
Cc1ccccc1CC(=O)N1CCc2cc(-c3cn(C)c4ncnc(N)c34)ccc21 [GSK2603346],3,0,4,0,20,18,23,0,42,30,6,27,92,100,98.7,82,49,0,0,0
CN(C)c1ncnc2nc[nH]c12 [SKF-31736],19,0,0,0,0,0,0,0,0,0,0,12,54,0,0,0,0,0,7,46
CC(C)NCC(Cc1ccccc1)NC(=O)c1cc(Br)c(-c2ccnc3[nH]ccc23)s1.Cl.Cl (stereo not shown) [GSK1383281],87,90,73,86,32,57,41,17,62,0,11,95.1,93.8,91.7,74,79,0,0,0,8
Fc1cc(Cl)ccc1Nc1ccnc2cc(-c3ccc(CN4CCSCC4)o3)ccc12 [GW560106],31,0,2,0,28,3,18,14,13,0,0,100,0,18,33,4,97.7,14,45,5
Cc1cc(-c2ccnc(Nc3cccc(C#N)c3)n2)cc(C)c1O [GSK1440913],72,0,0,0,7,17,32,9,23,0,11,47,19,70,51,99.5,0,0,0,16
O=C(Nc1n[nH]c2cc(-c3cccs3)ccc12)C1CC1 [SB-731284],0,0,0,0,28,0,0,45,0,0,39,42,51,42,0,84,0,2,35,24
Fc1cc(Cl)ccc1Nc1ccnc2cc(-c3ccc(CN4CCOCC4)o3)ccc12 [GW560109],13,0,0,19,62,0,21,16,4,16,8,89,35,35,40,21,94.4,18,62,0
COC(=O)Nc1nc2cc(Oc3ccc(NC(=O)Nc4cccc(SC)c4)cc3)ccc2[nH]1.Cl [GW697999],48,0,0,0,25,5,0,10,0,2,0,0,92.5,43,90.1,6,65,0,0,4
Cc1cccc(Nc2nc(N[C@H]3CCCC[C@H]3N)ncc2C(N)=O)c1.Cl [GSK986310],29,0,28,0,61,39,29,95.7,40,0,6,0,24,62,59,50,67,12,0,28
COc1cc(Nc2nccc(N3CCC(NC(=O)Nc4ccc5c(c4)OCO5)C3)n2)cc(OC)c1OC (stereo not shown) [GSK1379766],69,0,2,0,63,2,10,36,24,4,12,86,69,90.1,0,74,0,0,0,30
Cc1ccc(NC(=O)c2ccc(Cl)c(Cl)c2)cc1-c1ccc(C(=O)Nc2ccncc2)cc1 [GSK1398460],20,0,15,0,41,21,21,18,10,16,0,7,1,67,100,40,45,0,0,0
Cc1ccc(O)cc1Nc1ccnc2cc(-c3ccc(CN4CCCCC4)o3)ccc12 [GW557777],88,0,3,0,0,0,0,0,0,37,0,0,0,15,0,4,99.7,61,99.9,0
Cl.N#CCc1ccc(Nc2nccc(Nc3ccc(Oc4ccccc4)cc3)n2)cc1 [GW639905],72,0,4,0,40,0,0,98.9,0,0,7,6,31,34,22,26,94.1,0,0,0
COc1ccc(NC(=O)c2ccoc2)cc1-c1ccc(C(=O)NCC2CC2)cc1 [GW810437],0,15,0,0,0,19,0,7,0,30,0,1,33,0,0,0,21,7,2,46
